A selection: hits, their analogues and other compounds. The true share with any hit is near 6.2%.
Cardio protect: cardioprotection against H2O2-induced cell death, primary screen, uHTS, H9c2 cells, ATPLite luminescence; protection from H2O2 cell death, % at 20 µM; 360,000 compounds, 0.63% hits; H9c2 cardiomyocytes, H2O2 injury protection, 2 h; AID 588492, 2011;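 active = compounds giving at least 50% protection of heart cells from peroxide-induced death in the single-dose screen, raw or plate-pattern-corrected value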;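 also: 0% = DMSO wells with peroxide and 100% = DMSO wells without peroxide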
GRIN3A LBD mod: binders of NR3A ligand-binding domain, primary screen, biophysical, differential scanning fluorimetry, uHTS; AID 1259313, 2017; Glutamate receptor ionotropic, NMDA 3A (GRIN3A) ligand-binding domain; 340,000 compounds, 2.5% hits; Tm shift relative to glycine control, % at 25 µM; NR3A LBD differential scanning fluorimetry, Tm shift; 0% = protein alone, 100% = glycine-bound protein;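 active = melting temperature shift of at least 10% of the positive control shift, at one fixed dose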
SUMO Mot1 rescue: yeast Mot1-301 growth rescue at high temperature, primary screen, SUMOylation pathway inhibitor project, S. cerevisiae, ATP luminescence, 38.5C. S. cerevisiae Mot1-301 growth rescue; percent above DMSO median, 100 means doubled. growth rescue, % at 18.8 µM. 320,000 compounds, 1% hits;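 active = every valid replicate shows activation above 250% relative to neutral control wells; inactive = the rest, any valid replicate at or below 250%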;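 also: OY570 slx delta 5 strain wells were the positive control but not used for scaling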
AI-2 QS modul: Vibrio harveyi AI-2 quorum sensing modulators, primary screen, JMH597 strain, luminescence/OD600 ratio; 300,000 compounds, 0.4% hits; activity change, % at 7.5 µM; AID 2094, 2009; Vibrio harveyi JMH597 AI-2 luminescence/OD600 ratio, 9 h; hits give low values; strain lacks LuxN and CqsS sensors; 0 = neutral-control median; in the data active = activity change below about -75%, passing the limit was not always enough;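 also: luminescence divided by OD600 gain over 9 h not by final OD600 alone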
NTR1 agonist: agonists of human NTR1, primary screen, imaging, U2OS cells, beta-arrestin-GFP, high content; NTR1-U2OS beta-arrestin-GFP spot imaging, agonist mode; activation, % at 20 µM; 330,000 compounds, 0.17% hits; AID 493036, 2011;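 active = activation at or above 40% of the spot to cytoplasm intensity ratio, with at least 20 cells analyzed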;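 also: 0% = DMSO without peptide and 100% = 100 nM NTR1 peptide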
Target sequence (P30989 whole entry, looked up): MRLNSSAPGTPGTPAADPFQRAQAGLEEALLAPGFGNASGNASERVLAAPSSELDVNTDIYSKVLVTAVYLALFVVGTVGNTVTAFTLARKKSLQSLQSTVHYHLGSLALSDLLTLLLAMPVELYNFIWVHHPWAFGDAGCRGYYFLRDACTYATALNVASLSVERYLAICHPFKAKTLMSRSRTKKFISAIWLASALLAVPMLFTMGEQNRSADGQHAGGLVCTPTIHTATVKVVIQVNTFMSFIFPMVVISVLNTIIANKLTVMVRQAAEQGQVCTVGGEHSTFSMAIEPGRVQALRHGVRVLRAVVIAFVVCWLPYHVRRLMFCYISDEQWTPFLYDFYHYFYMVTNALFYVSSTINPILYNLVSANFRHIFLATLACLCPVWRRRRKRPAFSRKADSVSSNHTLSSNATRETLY
AHR act: AHR activators, primary screen, cell-based, luminescence, luciferase reporter, human; AHR-responsive luciferase reporter cells; 320,000 compounds, 2.5% hits; Aryl hydrocarbon receptor (Homo sapiens), P35869; activation, % at 5 µM; in the data active = activation above about 47%;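 also: 0% = vehicle wells and 100% = reference agonist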
Yeast Mot1 SUMO: growth restoration of Mot1-301 yeast on galactose, dose response, SUMO pathway inhibitor project, whole organism, S. cerevisiae, ATP luminescence, cherry-picked samples | shares compounds with SUMO Mot1 rescue | growth activity, percent, % at 42 µM | S. cerevisiae Mot1-301 galactose growth, 24 h; -100 = growth of slx-deleted rescue strain | 2,300 tested, under 10 active;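 active = Signal drops as the depositor expects, and the fitted half-maximal dose is no more than ten times the top valid tested dose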;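 also: more negative values mean stronger growth rescue toward the control strain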
Numbers without * were called inactive; / = no result given; + = active, no number; [ ] = dose if it differs, or a comment.

SMILES	Cardio protect	GRIN3A LBD mod	SUMO Mot1 rescue	AI-2 QS modul	NTR1 agonist	AHR act	Yeast Mot1 SUMO
O=C(N/N=C/c1cccs1)c1cncc(Br)c1	5	-2	470*	8	-1	29	-1
O=C(O)c1ccccc1-c1ccccc1C(=O)Nc1ccccc1	6	-11	13	10	0	6	/
O=C(CN1c2cccc3cccc(c23)S1(=O)=O)Nc1c(F)c(F)c(F)c(F)c1F	0	1	3	/	0	-1	/
C=CCn1c(-c2ccc(N)cc2)nc2ccccc21	-2	-2	265	22	1	12	/
CCCCCCNc1c(C(=O)OCC)c(=O)[nH]c2ccccc12	-2	-1	778*	5	-3	37	0
CCN(CC)CCNC(=O)COc1ccc(OC)cc1	-7	-2	154	18	-2	-2	/
O=C(NCCc1ccccc1F)c1cccc2cccnc12	3	-3	29	-3	-1	30	/
Cc1ccc2nc(SCC(=O)Nc3cccc(S(N)(=O)=O)c3)[nH]c2c1	-3	1	741*	-1	1	17	0
CS(=O)(=O)c1cc(N2CCOCC2)ccc1CNC[C@H]1O[C@@H](n2cnc3c(=O)[nH]c(N)nc32)[C@H](O)[C@@H]1O	1	/	/	/	/	/	/
COc1ccc(S(=O)(=O)N2CCCC2CNC(=O)C(=O)NCc2ccccn2)cc1 (stereo not given)	2	2	440*	69	0	-1	0
N#C/C(=C\c1ccc(O)c(O)c1)C(=O)Nc1ccccc1	55*	3	369*	/	3	-5	-1
C=CCn1nnnc1SCC(=O)Nc1ccc(C(=O)OC)cc1	-3	-3	-25	12	0	7	/
CC(=O)N1N=C(c2ccc(C(C)(C)C)cc2)OC1(C)C	-8	3	536*	7	2	1	0
Cc1c(Cc2ccccc2)c(=O)oc2cc(OCC(=O)NCC3CCC(C(=O)O)CC3)ccc12 (stereo not given)	3	0	197	42	-1	0	/
O=C(CSc1nc(-c2ccccc2)cc(=O)[nH]1)Nc1ccc(Br)cc1	-2	-3	423*	0	2	10	-1
CCCOC(=O)c1ccc(O)c(OC)c1	-3	1	398*	16	2	1	0
Cc1ccnc(NC(=O)c2ccc(Br)s2)c1	-14	0	618*	3	1	22	-2
CC(C(=O)N1CCN(C(=O)c2ccco2)CC1)n1sc2ccccc2c1=O (stereo not given)	-2	-2	380*	2	0	2	1
Cc1ccc(OCC(=O)NN2C(=O)c3ccccc3C2=O)c(C)c1	-1	1	436*	0	1	0	1
O=c1nc2ccc(Cl)cn2c2ccc(S(=O)(=O)N3CCOCC3)cc12	5	-1	577*	21	0	-3	0
Cc1cc(S(=O)(=O)Nc2ccc(C(=O)NCc3ccncc3)cc2)ccc1F	-4	3	5	11	0	-3	/
C/C(=N\NC(=S)Nc1ccccc1C)c1cc2ccccc2o1	7	-5	0	9	7	27	/
CCN1CC(CN(C)Cc2nc(-c3ccco3)oc2C)CC1=O (stereo not given)	5	0	-11	15	0	1	/
CCOc1ccccc1NC(=O)CSc1nc(N)c(C#N)cc1C#N	-4	4	+	16	-1	47	1
Cc1ccc(C)n1-c1ccc(N(C)C)cc1	-21	-2	+	29	-1	7	0
SMILES	Cardio protect	GRIN3A LBD mod	SUMO Mot1 rescue	AI-2 QS modul	NTR1 agonist	AHR act	Yeast Mot1 SUMO
COc1cc(/C=N/NC(=S)NCc2ccco2)cc(OC)c1OC	-4	58*	498*	-1	1	11	-1
Cc1[nH]c2ccccc2c1/C=N\NC(=O)c1ccccc1Cl	-2	/	/	/	/	/	/
COc1ccc(CCNC(=O)Cn2nnc(-c3ccc(N4CCOCC4)cc3)n2)cc1OC	-6	2	710*	12	0	1	0
NNC(=O)Nc1cccc(C(F)(F)F)c1	-2	0	/	0	-2	13	/
C[C@H](NC(=O)OC(C)(C)C)C(=O)NCC1CCC(C(=O)N[C@@H](Cc2ccccc2)C(=O)O)CC1 (stereo not given in full)	0	1	477*	13	0	1	1
NC(=O)NC(=O)CN1C(=O)NC(c2ccccc2)(c2ccccc2)C1=O	6	0	188	7	0	-2	/
CC(=O)Nc1ccc(/C(C)=N/NC(=O)c2ccncc2)cc1	-7	-1	+	20	1	10	0
COc1ccc(CN2CCN(c3ncccn3)CC2)c(OC)c1	3	1	-1	11	-2	1	/
COc1ccc2c(c1)c1ncn(CCN3CCCC3)c(=O)c1n2C	5	0	2	22	2	3	/
COc1cc(Nc2c3ccccc3nc3ccccc23)cc(OC)c1OC	-11	-9	6	34	12	15	/
Cc1cn(-c2cc(NC(=O)c3ccc(C)c(NC(=O)c4cccc(-c5cn[nH]c(=O)c5)c4)c3)cc(C(F)(F)F)c2)cn1	30	-6	14	62	5	0	/
COc1ccc(-c2nnc(NC(=O)c3ccccc3C)o2)cc1	19	-2	30	-61	-2	6	/
O=C(NCCCN1CCCC1=O)c1ccc(NS(=O)(=O)c2ccccc2)cc1	4	-2	-4	13	0	2	/
CN(C)CCN(Cc1ccc(Cl)cc1)c1ccccn1	14	-4	558*	0	-2	-2	-1

Compound activity: PubChem, several laboratories
